The list is not random: actives were taken first. Their share in the collection is about 1.7%.
GLP1R cytotox = cytotoxicity counter-screen for GLP-1 receptor inverse agonists. HEK293 cAMP-luciferase reporter cells, luminescence, 24 h. Potency, µM (doses to about 38.3 µM), inactives show at the top dose activity change, negative = inhibition, usual class: inhibitors. 410,000 tested, 0.13% active. AID 624418;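 further: loss of luciferase light is scored as toxicity; on the % scale 0 is the no-effect control and ±100 the full control effect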
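A 23 nL compound transfer followed 12 hours of cell culture at 37 deg C; exposure then lasted 24 hr. Luciferase assay detection reagent was dispensed and plates read for luminescence after a 12 min room-temperature wait.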
GLP-1R inv ag = inverse agonists of human GLP-1 receptor | P43220 | HEK293 GLP-1R CRE-luciferase, luminescence, 24 h; GLP-1R form is constitutively active | Potency, µM (titrated, usually from 38.3 µM), for inactives: top-dose activity change, negative = inhibition, actives largely listed as inhibitors | 410,000 tested, 1.6% active; further: on the % scale 0 is the no-effect control and ±100 the full control effect; nearly all actives have a fitted effect of over 55% in size
Target sequence (P43220 whole entry, looked up): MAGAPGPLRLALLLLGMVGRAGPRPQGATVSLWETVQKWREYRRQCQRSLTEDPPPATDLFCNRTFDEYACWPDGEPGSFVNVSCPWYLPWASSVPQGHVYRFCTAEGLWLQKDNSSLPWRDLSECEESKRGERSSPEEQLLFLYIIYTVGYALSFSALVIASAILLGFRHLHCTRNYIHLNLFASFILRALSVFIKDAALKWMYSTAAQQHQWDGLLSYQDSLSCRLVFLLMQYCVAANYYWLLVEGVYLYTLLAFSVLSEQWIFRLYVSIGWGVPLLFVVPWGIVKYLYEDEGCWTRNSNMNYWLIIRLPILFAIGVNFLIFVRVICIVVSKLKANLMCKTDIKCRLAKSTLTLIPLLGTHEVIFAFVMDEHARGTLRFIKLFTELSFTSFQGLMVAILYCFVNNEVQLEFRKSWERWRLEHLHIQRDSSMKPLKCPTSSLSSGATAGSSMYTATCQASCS
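Inverse agonists were sought by their lowering of basal cAMP reporter luciferase output in HEK293 cells stably carrying constitutively active human GLP-1R, after 24 h compound treatment.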
GLP1R ag = activates the human GLP-1 receptor; HEK293 GLP-1R CRE-luciferase, luminescence, 4-6 h; cells express a hypersensitive GLP-1R form; Potency, µM (highest dose often 45.6 µM), inactives show top-dose activation, usual class: activators; 380,000 tested, 0.007% active; AID 624172; further: % of control where 0% means no effect
An asterisk follows results filed as active; ? = inconclusive; nt = no result shown. The call rests on the fitted dose curve; in most records, active means well fitted curve in the direction sought with a large enough effect; inconclusive means small, poorly fitted or top-dose-only effect, or another doubt; inactive means no such curve, though single readings can be large; an effect the other way counts as inactive or inconclusive. Potency means the concentration at half of the fitted maximal effect.

SMILES	GLP1R cytotox	GLP-1R inv ag	GLP1R ag
CCCCCCCNC(=O)c1cc(-c2ccncc2)nc2ccccc12	-1%	?	8%
O=[N+]([O-])c1ccc(/C=C/c2ccc3ccccc3n2)cc1	0%	10µM*	17%
CCCNC1=C(N(C(C)=O)c2cccc(F)c2)C(=O)c2ccccc2C1=O	?	8.9µM*	-40%
O=C(Nc1ccccc1)c1ccc(CN2CCC(Cc3ccccc3)CC2)cc1	-4%	-3%	-8%
O=C(Cn1cnc([N+](=O)[O-])c1)Nc1cc(Oc2ccc(Cl)cc2Cl)cc([N+](=O)[O-])c1	?	5.6µM*	-50%
COc1cc(OC)cc(C(=O)Nc2ccc3nc(N4CCCCC4)cc(C)c3c2)c1	-19%	11µM*	nt
CCOC(=O)c1sc(=S)n(Cc2ccccc2)c1C	-14%	8.9µM*	16%
CC1(C)C([N+](=O)[O-])C(c2ccc(O)cc2)NC(c2ccc(O)cc2)C1[N+](=O)[O-] (stereo not drawn)	7%	?	3%
Cc1ccc(CN(Cc2ccco2)C(=O)c2ccc(Cl)cc2Cl)cc1	8%	13µM*	nt
COc1ccc(Cl)cc1C(=O)CSc1nnnn1C1CCCC1	3%	0%	?
CCN1C(N(C)CCc2c[nH]c3ccccc23)=N[C@@H](c2cccc(C(F)(F)F)c2)C(C(=O)OC)=C1C	-12%	10µM*	-1%
COc1cccc(C(=O)Nn2c(-c3cccs3)nc3ccccc3c2=O)c1OC	-9%	-30%	10%
Cc1cccc(NC(c2nnc(-c3ccccc3)o2)c2ccc(F)cc2Cl)c1C (stereo not drawn)	10%	4%	nt
Cn1c(C(=O)NCc2ccccc2Cl)cc2sc(Cl)cc21	-4%	?	nt
COc1ccc(-c2nc3c(C)cc(Br)cn3c2Cc2ccc(C)cc2)cc1OC	2%	?	21%
COc1ccc(CCc2ccc3ccccc3n2)cc1	-7%	10µM*	23%
O=C(Nc1ccc(Br)cc1)c1cc(S(=O)(=O)NC2CCCC2)ccc1F	0%	?	nt
O=C(/C=C/c1ccc2c(c1)OCO2)Nc1cccnc1	-15%	10µM*	-8%
CNC[C@@H]1CC[C@@H](N)[C@@H](O[C@H]2[C@H](O)[C@@H](O[C@H]3OC[C@](C)(O)[C@H](NC)[C@H]3O)[C@H](N)C[C@@H]2N)O1	nt	nt	22%
CCOc1ccc(C(=O)CCC(=O)NNC(=O)CCN2CCN(c3ccccc3)CC2)cc1	1%	-3%	0%
O=C(C[C@H]1C(=O)N(CCc2ccccc2)C[C@@H]1Cc1ccccc1)Nc1ccccc1	2%	11%	-7%
O=C(Nc1cccc(-c2ccc(N3CCCCC3)nn2)c1)C(F)(F)F	-4%	?	-10%
CC1(C(=O)NS(=O)(=O)c2ccc(C#N)cc2)CCN1C(=O)Cc1ccc(-c2ccccc2)cc1 (stereo not drawn)	0%	-8%	-1%
Cn1c(SCC(=O)NCC2CCCO2)nc2c(c1=O)SCC2 (stereo not drawn)	-7%	6%	-12%
CC(C)(C)NC(=O)C(c1ccnc2ccccc12)n1c(=O)c(-c2ccccc2)nc2ccccc21 (stereo not drawn)	-11%	?	nt
SMILES	GLP1R cytotox	GLP-1R inv ag	GLP1R ag
CCc1ccc(C(=O)NNc2cc(Cl)cc(Cl)c2)cc1	-24%	1µM*	-1%
C=CC[C@H](CC(=O)N(CCO)Cc1ccccc1)C(=O)N[C@H](COC(=O)[C@@H](CC=C)Cc1ccc(F)cc1)C(C)(C)C	-25%	10µM*	0%
C=C1C(=O)O[C@@H]2[C@@H]1CC/C(C)=C\CC[C@@]1(C)O[C@H]21	nt	nt	-11%
CN(C(=S)Oc1ccc(C(=O)Nc2ccccc2)cc1)c1ccccc1	2%	8.9µM*	2%
Cc1ccc2nc(N(CCCN(C)C)C(=O)c3ccc(S(=O)(=O)N4CCCCCC4)cc3)sc2c1	?	?	-5%
Cc1cnc(C2OCCO2)c2cccc([N+](=O)[O-])c12	13%	19%	-2%
CN1CCc2nc3sc(C(=O)C45CC6CC(CC(C6)C4)C5)c(N)c3cc2C1	99%	?	-19%
S=C(N/N=C/c1ccccc1Cl)Nc1ccccc1	4µM*	?	12%
COc1cc(CN(C2CC2)S(=O)(=O)c2ccccc2Br)cc(OC)c1	8%	10µM*	24%
C[C@@H](C(=O)O)c1ccc(C2CCCCC2)c2ccccc12	nt	nt	-1%
CCOc1ccc(OCC)c(NC(=O)CN2CCN(c3cccc(C)c3)CC2)c1	8%	?	24%
Cc1ccc([C@@H]2CC=C(C(=O)O)[C@H](c3ccc(Br)cc3)N2S(=O)(=O)c2ccccc2C)cc1	-11%	11µM*	-1%
CCNC(=O)C1(C)CCCN(Cc2cccc3c(OC)cc(C(=O)OCC)cc23)C1 (stereo not drawn)	-9%	-15%	4%
Cc1ccc(S(=O)(=O)Nc2cc3c(C(=O)OCc4ccccc4)c(C)oc3c3ccccc23)cc1	11%	19%	nt
CCC(NC(=O)Nc1nccs1)(C(F)(F)F)C(F)(F)F	-4%	?	-4%
COc1ccc(S(=O)(=O)N(C)C)cc1NCC(=O)Nc1ccc(Br)c(C)c1	-7%	11µM*	9%
COc1ccc(OC)c(NC(=O)NCc2ccc(F)cc2)c1	2%	-5%	-4%
CC1=C(c2ccc(C(C)C)cc2)S(=O)(=O)N=C1N1CCC(C(=O)NCc2ccc(C)o2)CC1	-2%	3%	nt
CCOCN(C(=O)Cn1c(C)nc2ccccc21)c1c(C)cccc1CC	11%	-13%	nt
CN(C)S(=O)(=O)c1ccc(Cl)c(NC(=O)CN2CCCCCC2)c1	16%	?	23%
CCCCOC(=O)CCCN1C(=O)/C(=C2\SC(=S)N(CCCC(=O)OCCCC)C2=O)SC1=S	-9%	9%	5%
O=C1CC(=O)N(CCNc2ncc(C(F)(F)F)cc2Cl)C(=O)N1	17%	0%	-25%
COc1ccc(NC(=O)C(c2ccc(Cl)cc2)C(C)C)cn1 (stereo not drawn)	15%	7.9µM*	0%
CN1N=C2c3ccccc3CCCC2C1c1ccc(F)cc1 (stereo not drawn)	-26%	7.1µM*	8%
CC(C)OCCCNC(=O)CCCC(=O)Nc1ccc(OCCc2ccccc2)cc1	-10%	-18%	-1%
SMILES	GLP1R cytotox	GLP-1R inv ag	GLP1R ag
COc1ccc(-c2nc3ccccc3n2Cc2ccc(C)cc2)cc1	-26%	?	3%
CN(CC(=O)Nc1ccc(F)cc1)C(=O)c1ccc(OCc2ccccc2)cc1	7%	-17%	6%
CNC(=O)NC(=O)CSc1ccc(S(=O)(=O)N(C)C2CCCCC2)cn1	16%	15%	5%
CC1=NN(C(=O)COc2cc(C)ccc2C(C)C)C(O)(c2ccccc2)C1 (stereo not drawn)	?	?	10%
Cc1ccc(CCNC(=O)c2oc(=O)c3ccccc3c2-c2ccc(C)cc2)cc1	0%	?	-2%
CCOC(=O)N1CCC(NC(=O)c2cnn(-c3ccc(OC)cc3)c2C2CCN(C(=O)OC(C)(C)C)CC2)CC1	-9%	14%	nt
CCOC(=O)C1(CCOc2ccccc2)CCN(Cc2ccncc2)CC1	7%	-41%	9%
CCn1cc(CN2CCCC(C(=O)c3ccc(-c4ccccc4)cc3)C2)cn1 (stereo not drawn)	-27%	8.9µM*	10%
COCCNc1nc2cc(-c3cccc(Cl)c3)sc2c(=O)n1C	2%	12%	14%
CC(=O)c1ccc(N2C(=O)N(Cc3cccc(C(F)(F)F)c3)c3ccccc3S2(=O)=O)cc1	-10%	10µM*	-11%
CCC1CN(C(=O)N2CCC(C(=O)NCCc3ccc(C)cc3)CC2)c2ccccc2O1 (stereo not drawn)	-7%	-1%	nt

Source: PubChem BioAssay (National Center for Advancing Translational Sciences (NCATS))
